# HEK cytotox = Cytotoxic Profiling in HEK 293 Cell Line of Diverse Libraries Using Quantitative High-Throughput Screening. HEK 293 viability, ATP luminescence (CellTiter-Glo), 48-72 h. Potency, µM (titrated, usually from 115 µM), without a hit: at the top dose activity change, negative = cytotoxicity, actives largely listed as inhibitors. actives 6.6% (n = 94,000). AID 1345083, 2018; note: nearly all actives have a fitted effect of over 60% in size
#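 Luminescence from cellular ATP, measured with CellTiter-Glo, indicates HEK 293 viability. Cells plated at 250 cells/well are treated with compound for 48 or 72 hr at 37 degree Celsius before reagent addition.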
# hNpr1 antagonist = Natriuretic polypeptide receptor (hNpr1) antagonism - Primary qHTS; HEK293 hNpr1 GloSensor cGMP, ANP-stimulated luminescence; Potency, µM (titrated, usually from 46.3 µM), without a hit: at the highest dose activity change, negative = inhibition, usual class: inhibitors; actives 1.6% (n = 76,000); Atrial natriuretic peptide receptor 1 (Homo sapiens), P16066; calls by dose curve; note: nearly all actives have a fitted effect of over 60% in size
#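 Compound pre-incubated 30 min at room temperature on GloSensor-loaded HEK293 cells stably carrying hNpr1 and the pGS-40F cGMP biosensor. Stimulation uses hNppA at 0.1 nM final; luminescence is taken at baseline and 20 min post-agonist.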
# NIH3T3 tox = Cytotoxic Profiling in NIH 3T3 Cell Line of Diverse Libraries Using Quantitative High-Throughput Screening; NIH 3T3 viability, CellTiter-Glo ATP luminescence, 48-72 h; Potency, µM (doses to about 96.7 µM), inactives show top-dose activity change, negative = cytotoxicity, hits mostly inhibitors; actives 4.3% (n = 94,000); AID 1345082, 2018; note: nearly all actives have a fitted effect of over 55% in size
#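 Cytotoxicity was measured by CellTiter-Glo ATP luminescence after 48 or 72 h compound exposure at 37 °C. Mouse NIH 3T3 fibroblasts were seeded at 400 cells/well and dosed by 23 nL pin transfer.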
# Luciferase inh = Firefly luciferase inhibition profiling of diverse chemical library using quantitative high-throughput screening; Luciferin 4-monooxygenase (Photinus pyralis), P08659; purified P. pyralis luciferase, luminescence, biochemical; Potency, µM (titrated, usually from 115 µM), usual class: inhibitors; actives 2.5% (n = 76,000); note: nearly all actives have a fitted effect of over 65% in size
# Target sequence (P08659 whole entry, looked up): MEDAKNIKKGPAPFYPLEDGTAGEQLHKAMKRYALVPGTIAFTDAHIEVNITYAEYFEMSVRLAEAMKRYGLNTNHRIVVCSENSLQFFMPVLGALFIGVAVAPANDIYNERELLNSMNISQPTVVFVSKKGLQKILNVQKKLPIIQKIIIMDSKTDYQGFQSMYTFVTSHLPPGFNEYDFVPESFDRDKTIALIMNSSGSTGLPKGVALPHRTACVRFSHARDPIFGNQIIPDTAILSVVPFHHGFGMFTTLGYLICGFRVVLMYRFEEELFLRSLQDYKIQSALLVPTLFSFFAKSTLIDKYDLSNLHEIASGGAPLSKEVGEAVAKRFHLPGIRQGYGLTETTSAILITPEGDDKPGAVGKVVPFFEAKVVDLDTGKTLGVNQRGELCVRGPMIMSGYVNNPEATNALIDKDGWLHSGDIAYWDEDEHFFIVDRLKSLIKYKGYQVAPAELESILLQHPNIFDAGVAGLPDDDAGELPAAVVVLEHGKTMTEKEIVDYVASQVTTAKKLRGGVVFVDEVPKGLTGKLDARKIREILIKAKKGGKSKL
#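 Luminescence read by CCD imager after adding enzyme (10nM final) to wells holding compound, titrated in qHTS. Substrates 10uM each D-luciferin and ATP; buffer 50mM Tris acetate pH 7.5, 10mM Mg acetate, Tween-20, BSA.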
# * hit, by the source's call; i = inactive; ? = inconclusive; . = no result shown; [ ] = another dose, or the depositor's remark. Shown are actives, neighbours in structure and some others; about 11% of the full set was active somewhere. Unless noted, calls come from the whole dose curve; as a rule, active = well fitted curve in the direction sought with a large enough effect; inconclusive = small, poorly fitted or top-dose-only effect, or another doubt; inactive = no such curve, though single readings can be large; an effect the other way counts as inactive or inconclusive. % is set by controls: 0 for no effect and ±100 for the full control effect; potency is the fitted concentration of half-maximal effect.
SMILES,HEK cytotox,hNpr1 antagonist,NIH3T3 tox,Luciferase inh
COC(=O)[C@@H]1Cc2c([nH]c3ccccc23)[C@H]2C[C@@H](NC(C)C)C[C@@H](c3ccccc3)N21,35µM*,-15%[70.6 µM],40µM*,?
c1ccc(CN2CCC[C@H]2c2nc(-c3ccc(-n4ccnc4)nc3)no2)cc1,89µM*,-3%[70.6 µM],?,i
CCc1cccc2c(C(CC(=O)NCc3ccc4c(c3)OCO4)c3ccc(OC)c(OC)c3)c[nH]c12 (centres undefined),35µM*,-21%,?,i
CCCCN1CCN(c2nc(-c3ccccc3)nc3c2CCNC3)CC1=O,79µM*,-1%,?,i
CNC(=O)c1cc(C)nc2onc(C3CCCN3C(=O)c3ccc(C)cc3)c12 (centres undefined),3%,.,-22%,.
O=C(C1CCCN(Cc2cccc(-c3ccc(F)cc3F)c2)C1)N1CCN(c2ncccn2)CC1 (centres undefined),40µM*,.,?,.
COc1ccc(Nc2cnc3ccc(-c4ccccc4)nn23)cc1,71µM*,-12%[70.6 µM],?,?
COc1ccc(OC)c(S(=O)(=O)N2CCCCC2CCn2cc(C(=O)N(C)C)nn2)c1 (centres undefined),-9%,.,-15%,.
CNC(=O)c1cc(C)nc2onc(C3CCN(C(=O)Cc4cccc(Cl)c4)C3)c12 (centres undefined),-15%,.,-27%,.
O=[S+]([O-])(NCC1CN(Cc2ccc3[nH]ccc3c2)CC12CN(c1ccccc1)C2)c1ccccc1 (centres undefined),22µM*,3%,22µM*,i
CCN1CC(CN(C)Cc2cn(-c3ccccc3C)nc2-c2ccc(OC)c(F)c2)CC1=O (centres undefined),22µM*,0%,?,i
O=C(COc1ccc(F)cc1)N1CCCN(c2cc(-c3ccc(Br)cc3)[nH]n2)CC1,45µM*,?,?,i
COc1ccc(-c2nc(CN3CCC(CO)CC3)c(C)o2)c2ccccc12,20µM*,9%,?,i
CC(C)CN(C)C(=O)c1cc(-c2cnn(C(C)C)c2)nc2cc(F)ccc12,-29%,2%,?,?
COC1C(=O)N(c2cccc(F)c2)C12CCN(C(=O)c1cccnc1C)CC2 (centres undefined),-9%,5%,-8%,i
O=C(Nc1ccc2nnc(-c3ccc(C(=O)N4CCSCC4)cc3)n2c1)C1CCC1,?,-8%,?,i
Cn1cnc(C(=O)NCC(=O)N2CCCCCNC(=O)CC2c2ccccc2)c1 (centres undefined),i,0%,i,i
COCCN1CCNc2nc(COc3ccc(Oc4ccccc4)cc3)n(Cc3ccccc3)c2C1=O,?,-22%,45µM*,i
OCC1(CN2CCCC2)CCN(Cc2ccc(Cl)cc2)CC1,?,2%,?,i
Cc1ccc(-c2cc(N3CCCN(C(=O)c4ccco4)CC3)n[nH]2)cc1C,?,-10%,32µM*,i
Cc1ccc2[nH]c(=O)c(CCC(=O)NCCN3CCc4ccccc4C3)cc2c1,-5%,2%,5%,i
COc1ccc(-c2cnc3[nH]cc(CC(=O)Nc4ccc(C(F)(F)F)cc4)c3c2)cc1,?,-18%[70.6 µM],45µM*,i
c1ccc(N2CCN(C3CCCN(Cc4cn[nH]c4C4CCCCC4)C3)CC2)cc1 (centres undefined),89µM*,-1%,-22%,i
CCCS(=O)(=O)N1CCc2c(c(CN3CCOCC3)nn2C)C1,-4%,.,-13%,.
Cc1nn(C(=O)CCC(=O)N2CCC(CCOc3ccccc3F)C2)c2ccccc12 (centres undefined),-12%,-3%,-8%,i
SMILES,HEK cytotox,hNpr1 antagonist,NIH3T3 tox,Luciferase inh
Cc1cc(C)c(CNC(=O)c2cc(-c3ccccc3)cc3c2OCCN3C)c(=O)[nH]1,?,-14%[70.6 µM],?,i
Cc1nn(-c2ccccc2)c2c1C(C)N(C1CCCN(C(=O)Cc3ccccn3)C1)C2=O (centres undefined),?,.,-22%,.
CN(C)S(=O)(=O)N1CCC(F)(c2nc(-c3ccccc3)no2)CC1,?,?,-18%,?
CSc1ccc(-c2cccc(CN3CCC(NC(=O)c4cccnc4)CC3)c2)cc1,-10%,.,-16%,.
Cc1csc(NC(=O)C2(C)COCc3cnc(Nc4ccccc4)nc32)n1 (centres undefined),79µM*,-12%[70.6 µM],?,i
COc1ccc(C)cc1NC(=O)N1CCCC1c1nncn1C1CCCC1 (centres undefined),6%,-2%,32µM*,i
COc1ccc(C(=O)Nc2ccc([C@@H](O)[C@H]3COCC(=O)N3CC3CCCCC3)cc2)cc1,35µM*,-19%,?,i
CNC(=O)CCn1ncc2cc(OCc3ccccc3-c3cc(Cl)ccc3OC)ccc21,?,-11%,?,i
CCN(C)C(=O)C(C)N1CCc2onc(C(c3ccccc3)c3ccccc3)c2C1 (centres undefined),?,1%,?,i
CN(Cc1ccc(F)cc1)C(=O)C(C)(C)C,i,16%[70.6 µM],1%[174 µM],i
Oc1ccccc1CN1C[C@H](O)C[C@H]1c1nc(-c2ccc3c(c2)OCO3)no1,-20%[172 µM],-3%[70.6 µM],-17%[138 µM],?
COc1ccccc1CC(=O)N1CCCc2ncc(C(=O)Nc3cccc(Cl)c3)cc21,56µM*,?,?,i
CN1CC(=O)N(c2ccc(Cl)cc2)Cc2c(NCCCc3ccccc3)ncnc21,?,-21%,32µM*,40µM*
Cc1ccc(NC(=O)c2ccc3c(c2)N(C)C2CCCCN2C3=O)cc1Cl (centres undefined),?,-8%,-18%,?
Cc1nnc2ccc(N3CCN(C(=O)Nc4ccccc4)CC3)nn12,i,.,?,.
N#Cc1ccc(C(=O)N2CCCN(c3cc(-c4ccc(Cl)cc4)[nH]n3)CC2)cc1,28µM*,?,?,i
O=C(O)COc1ccc(-c2nccc3c2C(=O)N(Cc2c[nH]c4ccccc24)CC(CNC(=O)c2cccc(Cl)c2)O3)cc1 (centres undefined),-10%,2%,32µM*,i
O=C(Cn1ccn2nc(-c3ccccc3)c(CO)c2c1=O)Nc1cccc(Br)c1,?,-21%,-26%,i
c1ccc(-c2ccc(CNCc3cccs3)o2)cc1,?,-25%,-22%,35µM*
COc1cc2c(cc1OC)CN(C1CCCN(Cc3c(O)cccc3OC)C1)CC2 (centres undefined),-22%,-13%,-24%,i
Cc1ccc(-c2ccc3nnc(CNC(=O)c4cccc(C#N)c4)n3n2)cc1,?,-3%,?,i
COc1ncccc1-c1cnc2[nH]cc(CC(=O)Nc3nc(C)cs3)c2c1,35µM*,?,32µM*,i
Cc1nn(-c2ccccc2)c2c1C(C1CC1)N(C1CCN(Cc3cccc(F)c3)CC1)C2=O (centres undefined),?,.,-23%,.
O=C1CC(c2ccccc2)N(Cc2ccncc2)CCCN(C(=O)CCCc2ccccc2)CCN1 (centres undefined),?,-4%,?,i

# High-throughput results deposited in PubChem BioAssay by National Center for Advancing Translational Sciences (NCATS).
